Where “and” joins values, the source holds several entries; their conditions need not be identical. Equal values may be shown once. Out of some 5,500 compounds screened, about 2,000 (36%) were called active. Not shown: some 18% with an inconclusive outcome. Rule as the data show it: active = normalized growth mostly below about 0.91 (no sharp cut-off); inconclusive = no clear call, values can overlap the other calls; inactive = mostly above about 0.92. The list shows a part of the results.
Test: chemical genetic growth profiling, strain panel (AID 1159580);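 also: tested at 20 µM; growth read once vehicle control cultures reached saturation at 30 °C; 1 = growth at the plate median or of vehicle wells; lower values mean less growth of the strain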
Conditions: S. cerevisiae deletion strains, growth OD

Measured: normalized growth

CCC(=O)O[C@]1(C(=O)CCl)[C@@H](C)CC2C3CCC4=CC(=O)C=C[C@]4(C)[C@@]3(F)[C@@H](O)C[C@@]21C (stereo not given in full)
inactive: locus YAL013W, strain DEP1, hits give low values 0.976 | locus YAL021C, strain ccr4, hits give low values 1.02 | locus YAL026C, strain drs2, hits give low values 1.02 | locus YAL030W, strain snc1, hits give low values 1.02 | locus YBL061C, strain skt5, hits give low values 1.03 | locus YBR009C, strain hhf1, hits give low values 1.01 | locus YBR021W, strain FUR4, hits give low values 0.968 | locus YBR023C, strain chs3, hits give low values 1.02 | locus YBR171W, strain sec66, hits give low values 1.03 | locus YBR229C, strain ROT2, hits give low values 0.986 | locus YBR231C, strain swc5, hits give low values 1.02 | locus YBR279W, strain paf1, hits give low values 1 | locus YCL011C, strain gbp2, hits give low values 1.02 | locus YCL016C, strain dcc1, hits give low values 1.02 | locus YCL029C, strain bik1, hits give low values 0.96 | locus YCL061C, strain MRC1, hits give low values 1.03 | locus YCL069W, strain vba3, hits give low values 1.02 | locus YCR088W, strain abp1, hits give low values 1.02 | locus YDL005C, strain med2, hits give low values 1.03 | locus YDL035C, strain GPR1, hits give low values 0.958 | locus YDL040C, strain nat1, hits give low values 1.03 | locus YDL074C, strain BRE1, hits give low values 0.975 | locus YDL101C, strain DUN1, hits give low values 0.989 | locus YDL134C, strain PPH21, hits give low values 0.981 | locus YDL185W, strain tfp1, hits give low values 0.949 | locus YDL192W, strain arf1, hits give low values 0.982 | locus YDR001C, strain nth1, hits give low values 1.02 | locus YDR069C, strain doa4, hits give low values 1.03 | locus YDR101C, strain arx1, hits give low values 1.01 | locus YDR137W, strain rgp1, hits give low values 0.99 | locus YDR150W, strain NUM1, hits give low values 0.975 | locus YDR159W, strain sac3, hits give low values 1.02 | locus YDR162C, strain NBP2, hits give low values 0.953 | locus YDR195W, strain ref2 1.02 | locus YDR297W, strain sur2, hits give low values 1.01 | locus YDR318W, strain mcm21, hits give low values 0.988 | locus YDR334W, strain swr1, hits give low values 1.01 | locus YDR335W, strain msn5, hits give low values 1.02 | locus YDR388W, hits give low values 0.987 | locus YDR392W, strain spt3, hits give low values 1.03 | locus YDR502C, strain sam2, hits give low values 0.963 | locus YEL003W, strain gim4, hits give low values 1.01 | locus YEL037C, strain rad23, hits give low values 1.02 | locus YEL061C, strain CIN8 (second series), hits give low values 1.02 | locus YEL061C, strain CIN8, hits give low values 0.985 | locus YER015W, strain faa2, hits give low values 1.01 | locus YER016W, strain bim1, hits give low values 1.01 | locus YER110C, hits give low values 0.971 | locus YER111C, strain swi4, hits give low values 1.02 | locus YER155C, strain BEM2 (second series), hits give low values 1.07 | locus YER155C, strain BEM2, hits give low values 0.987 | locus YER167W, strain BCK2, hits give low values 0.986 | locus YFR010W, strain ubp6, hits give low values 1.02 | locus YGL078C, strain dbp3, hits give low values 0.978 | locus YGL086W, strain mad1, hits give low values 0.973 | locus YGL167C, strain pmr1, hits give low values 1.03 | locus YGL173C, strain kem1, hits give low values 1.05 | locus YGL227W, strain vid30, hits give low values 1.04 | locus YGL240W, strain doc1, hits give low values 1.02 | locus YGL248W, strain PDE1, hits give low values 1.02 | locus YGL253W, strain hxk2, hits give low values 1 | locus YGR078C, strain PAC10, hits give low values 0.999 | locus YGR135W, strain pre9, hits give low values 0.974 | locus YGR229C, strain SMI1, hits give low values 0.971 | locus YGR252W, strain gcn5, hits give low values 1.04 | locus YHR013C, strain ard1, hits give low values 1.03 | locus YHR027C, strain rpn1, hits give low values 1.01 | locus YHR030C, strain SLT2, hits give low values 0.974 and 0.963 | locus YHR079C, strain IRE1 (second series), hits give low values 0.98 | locus YHR079C, strain IRE1, hits give low values 0.957 | locus YHR094C, strain hxt1, hits give low values 0.972 | locus YHR129C, strain ARP1, hits give low values 0.993 | locus YHR142W, strain chs7, hits give low values 1.01 | locus YHR200W, strain rpn10, hits give low values 0.977 | locus YIL066C, strain RNR3, hits give low values 0.985 | locus YIL073C, strain SPO22, hits give low values 0.876 | locus YIL125W, strain kgd1, hits give low values 0.985 | locus YIR030C, strain dcg1, hits give low values 0.985 | locus YJL092W, strain hpr5, hits give low values 1.02 | locus YJL095W, strain BCK1 (second series), hits give low values 1.03 | locus YJL095W, strain BCK1, hits give low values 1.05 and 0.971 | locus YJL115W, strain asf1, hits give low values 1.04 | locus YJL129C, strain trk1, hits give low values 1.01 | locus YJL134W, strain LCB3, hits give low values 0.981 | locus YJL154C, strain vps35, hits give low values 1.01 | locus YJL164C, strain tpk1, hits give low values 1.03 | locus YJL166W, strain qcr8, hits give low values 1.03 | locus YJL168C, strain set2, hits give low values 1 | locus YJL187C, strain SWE1 (second series), hits give low values 1 | locus YJL187C, strain SWE1, hits give low values 1.02
